From PubChem BioAssay (NCATS) come the findings set out here.

Results filed as inconclusive are left out. Values without a mark were called inactive. Activity calls are given as the source filed them. The call rests on the fitted dose curve; in most records, active means well fitted cell-killing curve with a large enough effect; inconclusive means small, poorly fitted or top-dose-only effect, or effect the other way; inactive means no such curve, though single readings can be large or run the other way.
Potency means the concentration at half of the fitted maximal effect.

This assay can be described thus: Viability qHTS for spleen associated tyrosine kinase inhibitor (SYKi) naive MV4-11 cells (AID 1963823). Further: nearly all actives have a fitted effect of over 40% in size. The conditions noted are these: MV4-11 AML viability, CellTiter-Glo luminescence, 72 h; series mostly up to 45 µM; viability (% of control): at the top concentration. The method, boiled down: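 Read-out: CellTiter-Glo luminescence. Exposure: 72 hr, 37 C, 5% CO2, 95% humidity. Cells: MV4-11 without SYK inhibitor history, 500/well, qHTS format.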
In general terms: Quantitative high-throughput screening tests each substance at several concentrations.
For the compound `CC(=O)c1c(C)cc(O[C@@H]2O[C@H](CO)[C@@H](O)[C@H](O)[C@H]2O)cc1O`, the “viability (% of control)” value was 73.9%.
For the compound `CC(=O)O[C@H]1CC(C)(C)CC2[C@]13CO[C@@]21CCC2[C@@]4(C)CC[C@H](O[C@@H]5OC[C@H](O[C@@H]6O[C@H](CO)[C@@H](O)[C@H](O)[C@H]6O[C@@H]6OC[C@@H](O[C@@H]7O[C@H](CO)[C@@H](O)[C@H](O)[C@H]7O)[C@H](O)[C@H]6O)[C@H](O)[C@H]5O[C@@H]5O[C@H](CO)[C@@H](O)[C@H](O)[C@H]5O)[C@@](C)(CO)C4CC[C@@]2(C)[C@]1(C)C[C@H]3O` (stereo not given in full), the Potency was 1.55 µM (active).
With `CC1(O)CC(O)C2(O)C=COC(O[C@@H]3O[C@H](CO)[C@@H](O)[C@H](O)[C@H]3O)C12` (stereo not given in full), the “viability (% of control)” value was 81.8%.
On to `COc1cc2c(cc1OC)CN(C(=O)/C=C/c1c(-c3ccccc3)n(C)c3ncccc13)CC2`, for which the Potency is 2.59 µM (active).
Consider `Cc1cc(CN)cc(C)c1NC(=O)c1ccc(-c2cc(Cl)ccc2Cl)o1`, for which the Potency was 6.51 µM (active).
Take `C=CC(=O)N1CCCC(n2nc(-c3ccc(Oc4ccccc4)cc3)c3c(N)ncnc32)C1` (stereo not given): the Potency is 0.58 µM (active).
Same read-out and setting: under `COc1cc(-c2cc(-c3cccc(O)c3)cnc2N)cc(OC)c1OC` stands 11.6 µM (active); under `Cc1cncc2cccc(S(=O)(=O)N3CCCNC[C@@H]3C)c12`, 3.66 µM (active).
For `O=C1Nc2ccc(O)cc2O[C@H]1O[C@@H]1O[C@H](CO)[C@@H](O)[C@H](O)[C@H]1O`, the “viability (% of control)” value was 80.1%.
In the case of `CCC1=C(C)C(=O)C(C)CC12C(=O)CCC2C(=O)O` (stereo not given), the “viability (% of control)” value was 73.5%.
For `C=C1CCC2C(C)(C(=O)O)CCCC2(C)C1CC/C(=C\CO)CO` (stereo not given), the “viability (% of control)” value is 68%.
For `COc1cc(OC)cc(N2CCN(C(=O)Nc3nc4cc(F)ccc4nc3OC)CC2)c1`, the Potency was 0.934 µM (active).
With `OC[C@H]1O[C@@H](O[C@H]2[C@H](O)[C@@H](CO)O[C@@H](OCc3ccccc3)[C@@H]2O[C@@H]2OC[C@](O)(CO)[C@H]2O)[C@H](O)[C@@H](O)[C@@H]1O`, the “viability (% of control)” value was 82.3% [at 17.3 µM].
Consider `COc1nc2ccc(Br)cc2cc1[C@@H](c1ccccc1)[C@@](O)(CCN(C)C)c1cccc2ccccc12`, for which the Potency was 6.51 µM (active).
For the compound `CCOc1nc2c(N)ncnc2n1CC`, the “viability (% of control)” value was 51.1%.
As to `CC(=O)c1c(O)cc(O[C@@H]2O[C@H](CO)[C@@H](O)[C@H](O)[C@H]2O)cc1O`, the “viability (% of control)” value is 65.4%.
As for `O=S(c1cc(Cl)cc(Cl)c1O)c1cc(Cl)cc(Cl)c1O`, the “viability (% of control)” value is 59.3%.
`C/C1=C\CCC2=CC(OC2=O)C(C)(C)/C=C/C1=O` (stereo not given): the Potency was 4.61 µM (active).
With `C=CS(=O)(=O)NC1CCN(C(=O)CNc2cc(I)c(Cl)cc2OC)CC1`, the Potency is 3.26 µM (active).
The same measure, in the same setting: under `CCN1CCN(Cc2ccc(-c3cc4c(NC(C)c5ccccc5)ncnc4[nH]3)cc2)CC1` (stereo not given) stands 0.92 µM (active).
On the same count and under the same terms, under `C=C1C(=O)O[C@@H]2C3=C(C)CCC[C@]3(C)CC[C@@]12O` stands 1.64 µM (active).
`Cc1ccc(C(=O)Nc2noc3ccccc23)cc1`: the “viability (% of control)” value is 57.5%.
Turning to `C[C@@H]1C/C=C/C=C\C=C\C=C\[C@H](O[C@@H]2O[C@H](C)[C@@H](O)[C@H](N)[C@@H]2O)C[C@@H]2O[C@](O)(C[C@@H](O)C[C@H]3O[C@@H]3/C=C/C(=O)O1)C[C@H](O)[C@H]2C(=O)O`, the “viability (% of control)” value is 60.8% [at 17.3 µM].
Consider `Cc1ncc(CCCN(C)C)cc1Nc1ncc2c(n1)-c1ccc(C(F)(F)F)cc1NC(=S)C2`, for which the Potency was 0.0517 µM (active).
As for `CC(C)(C)c1ccc(S(=O)(=O)Nc2ccc(-n3ccnc3)cc2)cc1`, the Potency is 10.3 µM (active).
Take `C[C@@H]1CC[C@]2(C(=O)O)CC[C@]3(C)C(=CCC4[C@]5(C)C(CC[C@]43C)C(C)(C)[C@@H](O)[C@H](O)[C@@H]5O)C2[C@]1(C)O` (stereo not given in full): the “viability (% of control)” value was 80% [at 17.3 µM].
As to `C=C1CN(Cc2ccc(C(=O)Nc3ccccc3N)cc2)C(=O)c2ccccc21`, the Potency is 0.651 µM (active).
On to `CC1(C)CC[C@]2(C(=O)O[C@@H]3O[C@H](CO[C@@H]4O[C@H](CO)[C@@H](O)[C@H](O)[C@H]4O)[C@@H](O)[C@H](O[C@@H]4O[C@H](CO)[C@@H](O)[C@H](O)[C@H]4O)[C@H]3O)[C@H](O)C[C@]3(C)C(=CCC4[C@@]5(C)CC[C@H](O[C@@H]6OC[C@@H](O)[C@H](O)[C@H]6O)[C@@](C)(C(=O)O)C5CC[C@]43C)[C@@H]2C1` (stereo not given in full), for which the viability (% of control) is 67.4% [at 9.25 µM].
For `c1nc(NCC2CCOC2)c2cc(-c3ccc4c(c3)OCO4)ccc2n1` (stereo not given), the Potency is 20.6 µM (active).
On to `O=C(/C=C/c1ccc(O)c(O)c1)OC[C@H]1O[C@@H](OC2CCCCC2O)[C@H](O)[C@@H](O)[C@@H]1O` (stereo not given in full), for which the “viability (% of control)” value is 91.3% [at 17.3 µM].
As for `COc1ccc2c(c1)[C@@H]1C[C@]1(C(=O)N1[C@@H]3CC[C@H]1CN(C)C3)Cn1c-2c(C2CCCCC2)c2ccc(C(=O)NS(=O)(=O)N(C)C)cc21`, the Potency was 11.6 µM (active).
Take `O=C(O)c1cccc(C(=O)CCC2OC(n3cnc4c(=O)[nH]cnc43)C(O)C2O)c1` (stereo not given): the “viability (% of control)” value was 69.1% [at 17.3 µM].
As for `C[C@@H]1O[C@@H](O[C@H]2[C@H](O[C@H]3[C@H](O[C@H]4CC[C@@]5(C=O)C(CC[C@]6(C)C5CC=C5C7CC(C)(C)C[C@@H](O)[C@]7(C)CC[C@]56C)C4(C)C)O[C@H](C(=O)O)[C@@H](O)[C@@H]3O)OC[C@@H](O)[C@@H]2O)[C@H](O)[C@H](O)[C@H]1O` (stereo not given in full), the viability (% of control) was 85.7% [at 9.25 µM].
Take `CO/N=C(/C(=O)N[C@@H]1C(=O)N2C(C(=O)O)=C(CSC(=O)c3ccco3)CS[C@H]12)c1csc(N)n1`: the Potency result was “inactive”.
With `COc1cc2c(NC3CCN(C(C)C)CC3)nc(N3CCC(F)(F)CC3)nc2cc1OCCCN1CCCC1`, the Potency was 5.17 µM (active).
For the compound `C=C(C)[C@@H]1CC[C@]2(C)CC[C@]3(C)[C@H](CC[C@@H]4[C@@]5(C)CC[C@@H](O)C(C)(C)[C@@H]5CC[C@]43C)[C@@H]12`, the “viability (% of control)” value was 8.49% [at 17.3 µM].
For the compound `OCC(Cc1ccccc1)Nc1nc(Oc2ccc3c(c2)CCC3)nc2c1ncn2Cc1ccc(-c2ccccc2)cc1` (stereo not given), the Potency was 18.4 µM (active).
On to `COc1cc(C(=O)OC[C@H]2O[C@H](O[C@@]3(CO)O[C@@H](CO)[C@H](O)[C@H]3O)[C@H](O)[C@@H](O)[C@@H]2O)ccc1O`, for which the “viability (% of control)” value was 79.7% [at 17.3 µM].
For the compound `C=C1CC2[C@@]3(C)C=CC(=O)C(C)(C)C3=C(O)C(=O)[C@@]2(C)C2(C(=O)OC)C(=O)C(C)OC(=O)[C@@]12C` (stereo not given in full), the Potency was 10 µM (active).
`CC(=O)NC(Cc1ccccc1)C(=O)NC(C(=O)O)C(C)C` (stereo not given): the “viability (% of control)” value was 54.3%.
